In assay [1] the target is 5'-AMP-activated protein kinase catalytic subunit alpha-2 (Homo sapiens) (UniProt P54646). Conditions: at 1 µM.
Assay [2] deals with T1, NUAK family SNF1-like kinase 1 (Homo sapiens) (UniProt O60285).
T1 sequence (whole entry): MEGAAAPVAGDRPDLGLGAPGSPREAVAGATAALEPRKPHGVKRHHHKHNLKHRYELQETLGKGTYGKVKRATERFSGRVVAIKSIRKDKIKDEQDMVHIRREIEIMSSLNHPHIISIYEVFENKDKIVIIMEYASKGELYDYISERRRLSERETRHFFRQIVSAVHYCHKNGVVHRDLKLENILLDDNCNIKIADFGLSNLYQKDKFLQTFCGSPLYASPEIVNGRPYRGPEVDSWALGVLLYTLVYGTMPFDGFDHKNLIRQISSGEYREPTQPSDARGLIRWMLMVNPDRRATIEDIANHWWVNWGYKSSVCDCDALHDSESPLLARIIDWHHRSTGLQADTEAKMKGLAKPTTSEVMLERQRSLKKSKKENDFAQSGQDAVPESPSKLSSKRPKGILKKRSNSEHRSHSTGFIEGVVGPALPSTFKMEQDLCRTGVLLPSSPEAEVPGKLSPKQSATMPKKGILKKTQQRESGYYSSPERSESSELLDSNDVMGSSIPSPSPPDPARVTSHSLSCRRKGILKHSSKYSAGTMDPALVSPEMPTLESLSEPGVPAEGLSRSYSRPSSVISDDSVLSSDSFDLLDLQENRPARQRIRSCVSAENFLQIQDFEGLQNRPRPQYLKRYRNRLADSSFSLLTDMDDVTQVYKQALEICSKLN
The note with it: at 0.1 µM.

For assay [3], the target named is T1, NUAK family SNF1-like kinase 1 (Homo sapiens). Conditions: at 1 µM.
The target in assay [4] is T2, Serine/threonine-protein kinase BRSK1 (Homo sapiens) (UniProt Q8TDC3).
T2 sequence (whole entry): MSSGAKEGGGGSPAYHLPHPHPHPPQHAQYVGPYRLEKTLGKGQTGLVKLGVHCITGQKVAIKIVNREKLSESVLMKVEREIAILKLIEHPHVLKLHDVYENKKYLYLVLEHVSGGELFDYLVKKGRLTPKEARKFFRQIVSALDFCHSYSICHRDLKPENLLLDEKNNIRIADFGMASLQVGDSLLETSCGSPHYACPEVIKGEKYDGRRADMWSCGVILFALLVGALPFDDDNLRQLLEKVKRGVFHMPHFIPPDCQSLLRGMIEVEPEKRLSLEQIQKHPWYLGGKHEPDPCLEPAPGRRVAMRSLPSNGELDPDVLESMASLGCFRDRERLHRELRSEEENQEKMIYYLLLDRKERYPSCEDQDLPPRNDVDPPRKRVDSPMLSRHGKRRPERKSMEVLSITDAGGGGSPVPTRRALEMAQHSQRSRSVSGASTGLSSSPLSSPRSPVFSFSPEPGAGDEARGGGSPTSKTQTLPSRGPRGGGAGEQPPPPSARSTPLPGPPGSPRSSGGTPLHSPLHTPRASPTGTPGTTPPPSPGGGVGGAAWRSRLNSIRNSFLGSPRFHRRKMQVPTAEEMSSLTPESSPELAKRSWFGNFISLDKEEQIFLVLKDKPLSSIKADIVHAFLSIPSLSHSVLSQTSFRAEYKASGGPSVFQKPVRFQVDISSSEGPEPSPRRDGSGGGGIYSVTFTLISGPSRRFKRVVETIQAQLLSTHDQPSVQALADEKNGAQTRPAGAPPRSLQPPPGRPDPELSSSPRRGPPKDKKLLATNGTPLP
The note with it: at 0.1 µM.

The target in assay [5] is T2, Serine/threonine-protein kinase BRSK1 (Homo sapiens). Conditions: at 1 µM.
The target in assay [6] is T3, Serine/threonine-protein kinase BRSK2 (Homo sapiens) (UniProt Q8IWQ3).
T3 sequence (whole entry): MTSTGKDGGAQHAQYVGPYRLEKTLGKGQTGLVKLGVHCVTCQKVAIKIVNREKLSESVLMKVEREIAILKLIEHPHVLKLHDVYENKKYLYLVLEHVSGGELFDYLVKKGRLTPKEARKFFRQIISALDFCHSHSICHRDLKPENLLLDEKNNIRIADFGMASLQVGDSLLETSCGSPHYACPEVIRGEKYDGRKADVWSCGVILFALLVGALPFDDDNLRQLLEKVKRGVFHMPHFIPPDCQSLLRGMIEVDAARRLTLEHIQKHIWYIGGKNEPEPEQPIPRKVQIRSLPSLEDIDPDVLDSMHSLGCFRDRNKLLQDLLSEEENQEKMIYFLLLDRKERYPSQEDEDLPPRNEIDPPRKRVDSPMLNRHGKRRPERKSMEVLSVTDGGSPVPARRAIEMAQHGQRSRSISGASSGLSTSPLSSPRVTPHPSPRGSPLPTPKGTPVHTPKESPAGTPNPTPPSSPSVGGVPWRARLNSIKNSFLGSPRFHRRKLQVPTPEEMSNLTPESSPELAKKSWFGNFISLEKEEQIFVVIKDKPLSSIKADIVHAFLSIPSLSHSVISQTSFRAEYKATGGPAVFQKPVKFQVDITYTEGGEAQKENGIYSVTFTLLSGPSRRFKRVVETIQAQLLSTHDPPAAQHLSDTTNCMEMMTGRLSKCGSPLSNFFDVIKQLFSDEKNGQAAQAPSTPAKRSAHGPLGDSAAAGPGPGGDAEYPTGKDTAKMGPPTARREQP
Conditions: at 0.1 µM.

The target in assay [7] is T3, Serine/threonine-protein kinase BRSK2 (Homo sapiens). Conditions: at 1 µM.
Assay [8] addresses Calcium/calmodulin-dependent protein kinase type 1D (Homo sapiens) (UniProt Q8IU85). The note with it: at 0.1 µM.
For assay [9] the target is unchanged. Conditions: at 1 µM.
Assay [10] has as its target Calcium/calmodulin-dependent protein kinase type II subunit alpha (Homo sapiens) (UniProt Q9UQM7). The note with it: at 0.1 µM.
Assay [11] shares this target. The note with it: at 1 µM.
Assay [12] addresses Calcium/calmodulin-dependent protein kinase type II subunit delta (Homo sapiens) (UniProt Q13557). The note with it: at 0.1 µM.
For assay [13] the target is unchanged. The note with it: at 1 µM.
The target in assay [14] is T4, Calcium/calmodulin-dependent protein kinase type IV (Homo sapiens) (UniProt Q16566).
T4 sequence (whole entry): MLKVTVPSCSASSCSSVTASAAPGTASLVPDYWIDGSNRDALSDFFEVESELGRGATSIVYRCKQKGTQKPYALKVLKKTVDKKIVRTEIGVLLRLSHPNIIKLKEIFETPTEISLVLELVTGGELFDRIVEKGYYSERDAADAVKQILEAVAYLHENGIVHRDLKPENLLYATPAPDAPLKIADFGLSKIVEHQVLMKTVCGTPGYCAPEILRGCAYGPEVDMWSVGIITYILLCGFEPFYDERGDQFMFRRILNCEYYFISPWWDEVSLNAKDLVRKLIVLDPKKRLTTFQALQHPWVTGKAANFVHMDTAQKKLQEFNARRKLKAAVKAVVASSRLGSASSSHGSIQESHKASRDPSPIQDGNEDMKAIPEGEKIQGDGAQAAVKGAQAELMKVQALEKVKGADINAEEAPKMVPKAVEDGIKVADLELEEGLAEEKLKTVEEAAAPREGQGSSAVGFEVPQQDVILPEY
Conditions: at 0.1 µM.

The target of assay [15] is T4, Calcium/calmodulin-dependent protein kinase type IV (Homo sapiens). Conditions: at 1 µM.
In assay [16] the target is T5, Serine/threonine-protein kinase Chk1 (Homo sapiens) (UniProt O14757).
T5 sequence (whole entry): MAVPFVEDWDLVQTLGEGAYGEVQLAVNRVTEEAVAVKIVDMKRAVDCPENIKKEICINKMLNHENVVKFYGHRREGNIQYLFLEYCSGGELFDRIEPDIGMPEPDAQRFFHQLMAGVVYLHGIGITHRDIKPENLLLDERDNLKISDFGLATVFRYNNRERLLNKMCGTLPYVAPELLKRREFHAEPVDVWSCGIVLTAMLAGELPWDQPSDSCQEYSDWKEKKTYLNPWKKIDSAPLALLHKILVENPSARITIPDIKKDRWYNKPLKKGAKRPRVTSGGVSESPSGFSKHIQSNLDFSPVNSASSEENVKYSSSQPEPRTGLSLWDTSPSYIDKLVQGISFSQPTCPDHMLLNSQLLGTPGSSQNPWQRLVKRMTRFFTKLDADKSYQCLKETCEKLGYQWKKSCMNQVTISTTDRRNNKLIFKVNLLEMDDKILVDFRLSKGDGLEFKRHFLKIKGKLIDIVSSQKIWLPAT
Conditions: at 0.1 µM.

The target in assay [17] is T5, Serine/threonine-protein kinase Chk1 (Homo sapiens). The note with it: at 1 µM.
Assay [18] has as its target Serine/threonine-protein kinase Chk2 (Homo sapiens) (UniProt O96017). Conditions: at 0.1 µM.
For assay [19] the target is unchanged. The note with it: at 1 µM.
Assay [20] concerns the target Death-associated protein kinase 1 (Homo sapiens) (UniProt P53355). Conditions: at 0.1 µM.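 Note: reported figure is the mean inhibition of DAPK1.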

Sequence of Calcium/calmodulin-dependent protein kinase type II subunit delta (Homo sapiens) (Q13557 whole entry): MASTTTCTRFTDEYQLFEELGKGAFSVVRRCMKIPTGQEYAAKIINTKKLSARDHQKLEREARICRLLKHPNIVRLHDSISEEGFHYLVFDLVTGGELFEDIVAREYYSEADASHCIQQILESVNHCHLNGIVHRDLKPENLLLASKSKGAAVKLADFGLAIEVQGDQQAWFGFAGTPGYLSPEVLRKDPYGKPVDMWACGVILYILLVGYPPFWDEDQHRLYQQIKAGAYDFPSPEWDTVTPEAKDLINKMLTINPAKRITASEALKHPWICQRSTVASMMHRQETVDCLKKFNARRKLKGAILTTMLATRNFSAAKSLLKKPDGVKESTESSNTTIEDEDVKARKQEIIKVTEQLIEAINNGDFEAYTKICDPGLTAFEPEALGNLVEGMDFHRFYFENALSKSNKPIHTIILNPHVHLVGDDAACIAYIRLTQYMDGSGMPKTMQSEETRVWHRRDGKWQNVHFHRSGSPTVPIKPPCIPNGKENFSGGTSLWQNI
Sequence of 5'-AMP-activated protein kinase catalytic subunit alpha-2 (Homo sapiens) (P54646 whole entry, looked up): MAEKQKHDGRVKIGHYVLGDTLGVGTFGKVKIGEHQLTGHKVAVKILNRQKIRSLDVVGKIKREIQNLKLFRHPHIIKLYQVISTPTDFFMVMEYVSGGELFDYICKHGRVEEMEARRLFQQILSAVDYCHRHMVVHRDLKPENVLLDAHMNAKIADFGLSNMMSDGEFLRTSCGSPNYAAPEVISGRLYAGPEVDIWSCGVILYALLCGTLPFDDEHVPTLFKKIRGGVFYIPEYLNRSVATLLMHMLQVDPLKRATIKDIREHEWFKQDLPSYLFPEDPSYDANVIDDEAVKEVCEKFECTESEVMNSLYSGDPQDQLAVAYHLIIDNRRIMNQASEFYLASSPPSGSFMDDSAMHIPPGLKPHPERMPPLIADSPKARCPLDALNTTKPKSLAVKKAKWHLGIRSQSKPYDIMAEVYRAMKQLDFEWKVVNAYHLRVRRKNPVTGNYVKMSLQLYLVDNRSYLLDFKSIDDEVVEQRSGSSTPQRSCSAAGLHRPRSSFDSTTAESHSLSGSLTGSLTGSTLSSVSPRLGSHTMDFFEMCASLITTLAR
Sequence of Calcium/calmodulin-dependent protein kinase type 1D (Homo sapiens) (Q8IU85 whole entry, looked up): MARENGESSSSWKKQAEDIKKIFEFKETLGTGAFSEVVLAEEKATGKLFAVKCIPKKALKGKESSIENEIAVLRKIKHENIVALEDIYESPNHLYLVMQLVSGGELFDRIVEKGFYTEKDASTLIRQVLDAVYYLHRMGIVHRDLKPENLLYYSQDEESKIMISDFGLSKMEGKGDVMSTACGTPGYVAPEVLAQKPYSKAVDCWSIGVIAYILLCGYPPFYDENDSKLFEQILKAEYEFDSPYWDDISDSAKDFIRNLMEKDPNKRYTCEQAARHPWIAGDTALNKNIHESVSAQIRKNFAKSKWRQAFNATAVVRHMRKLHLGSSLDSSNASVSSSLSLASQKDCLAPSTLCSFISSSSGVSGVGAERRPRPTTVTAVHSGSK
Sequence of Calcium/calmodulin-dependent protein kinase type II subunit alpha (Homo sapiens) (Q9UQM7 whole entry): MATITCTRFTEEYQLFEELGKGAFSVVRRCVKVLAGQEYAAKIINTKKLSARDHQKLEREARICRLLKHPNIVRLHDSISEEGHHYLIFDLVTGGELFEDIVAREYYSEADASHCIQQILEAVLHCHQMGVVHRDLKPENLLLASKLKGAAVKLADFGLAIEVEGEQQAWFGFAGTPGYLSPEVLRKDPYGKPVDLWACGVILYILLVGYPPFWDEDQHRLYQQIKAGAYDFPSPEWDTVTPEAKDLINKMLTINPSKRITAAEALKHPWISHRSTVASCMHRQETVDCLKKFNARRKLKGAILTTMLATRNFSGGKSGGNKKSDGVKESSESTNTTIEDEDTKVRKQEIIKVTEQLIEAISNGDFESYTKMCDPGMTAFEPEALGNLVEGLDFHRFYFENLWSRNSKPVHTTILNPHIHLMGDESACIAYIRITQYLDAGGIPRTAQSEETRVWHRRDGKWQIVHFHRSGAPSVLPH
Sequence of Serine/threonine-protein kinase Chk2 (Homo sapiens) (O96017 whole entry): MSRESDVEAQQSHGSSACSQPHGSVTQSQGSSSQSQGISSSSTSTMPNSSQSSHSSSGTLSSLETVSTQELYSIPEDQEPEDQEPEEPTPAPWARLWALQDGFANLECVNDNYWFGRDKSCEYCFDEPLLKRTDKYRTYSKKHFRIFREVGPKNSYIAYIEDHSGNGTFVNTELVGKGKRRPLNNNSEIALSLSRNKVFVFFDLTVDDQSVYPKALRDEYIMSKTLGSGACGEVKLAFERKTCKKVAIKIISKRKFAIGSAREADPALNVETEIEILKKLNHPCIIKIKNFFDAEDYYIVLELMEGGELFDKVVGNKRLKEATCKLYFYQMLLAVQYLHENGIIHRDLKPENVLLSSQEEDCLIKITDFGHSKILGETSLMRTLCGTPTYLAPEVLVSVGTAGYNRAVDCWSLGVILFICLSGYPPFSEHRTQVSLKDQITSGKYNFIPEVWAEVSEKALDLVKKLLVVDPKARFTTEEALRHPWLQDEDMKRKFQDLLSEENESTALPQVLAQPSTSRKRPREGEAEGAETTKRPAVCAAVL
Sequence of Death-associated protein kinase 1 (Homo sapiens) (P53355 whole entry, looked up): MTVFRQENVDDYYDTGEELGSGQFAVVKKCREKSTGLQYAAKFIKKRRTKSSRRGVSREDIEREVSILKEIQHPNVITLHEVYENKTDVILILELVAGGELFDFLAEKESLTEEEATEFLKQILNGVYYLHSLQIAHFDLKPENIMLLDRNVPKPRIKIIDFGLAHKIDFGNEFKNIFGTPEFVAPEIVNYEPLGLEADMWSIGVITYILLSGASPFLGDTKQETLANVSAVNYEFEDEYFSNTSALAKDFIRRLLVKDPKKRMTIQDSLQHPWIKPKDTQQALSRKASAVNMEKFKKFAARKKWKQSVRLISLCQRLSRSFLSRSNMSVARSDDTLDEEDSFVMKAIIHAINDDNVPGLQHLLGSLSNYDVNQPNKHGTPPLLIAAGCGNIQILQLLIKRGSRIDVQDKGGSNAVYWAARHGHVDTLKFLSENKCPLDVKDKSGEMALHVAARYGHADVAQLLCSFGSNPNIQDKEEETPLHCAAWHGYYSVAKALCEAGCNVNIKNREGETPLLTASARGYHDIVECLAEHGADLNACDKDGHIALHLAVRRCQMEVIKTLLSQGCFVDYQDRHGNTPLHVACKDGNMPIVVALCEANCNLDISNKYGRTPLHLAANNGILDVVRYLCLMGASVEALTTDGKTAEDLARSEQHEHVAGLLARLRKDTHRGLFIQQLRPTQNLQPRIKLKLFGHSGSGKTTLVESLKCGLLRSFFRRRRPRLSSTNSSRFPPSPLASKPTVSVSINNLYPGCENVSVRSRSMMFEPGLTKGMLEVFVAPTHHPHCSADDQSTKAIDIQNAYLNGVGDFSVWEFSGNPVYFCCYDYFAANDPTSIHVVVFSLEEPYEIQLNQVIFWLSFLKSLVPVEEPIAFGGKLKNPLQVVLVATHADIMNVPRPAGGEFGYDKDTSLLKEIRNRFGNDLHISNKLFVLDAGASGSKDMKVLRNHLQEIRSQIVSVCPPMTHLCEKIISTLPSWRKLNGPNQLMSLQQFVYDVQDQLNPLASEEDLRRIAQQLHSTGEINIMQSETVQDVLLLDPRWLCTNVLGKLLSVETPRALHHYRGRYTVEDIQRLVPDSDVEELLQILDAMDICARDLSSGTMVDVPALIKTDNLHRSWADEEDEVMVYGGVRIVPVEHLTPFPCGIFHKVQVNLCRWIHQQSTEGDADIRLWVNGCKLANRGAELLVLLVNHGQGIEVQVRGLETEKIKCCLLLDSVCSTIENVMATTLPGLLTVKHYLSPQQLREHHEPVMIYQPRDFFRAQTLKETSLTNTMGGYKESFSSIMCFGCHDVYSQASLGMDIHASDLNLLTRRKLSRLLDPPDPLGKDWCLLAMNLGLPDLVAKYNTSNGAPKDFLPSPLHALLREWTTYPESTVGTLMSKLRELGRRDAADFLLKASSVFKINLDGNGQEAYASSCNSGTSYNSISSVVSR

By inhibition is commonly meant the relative decrease from the control value, in per cent. For `CCC(=O)Nc1ccc(C)c(-c2ccc(C(=O)NCC3CC3)cc2)c1`, the inhibition in assay [1] is 2.49%; in assay [2], 0.85%; in assay [3], 1.36%; in assay [4], 1.35%; in [5], 0.24%; in [6], 1.47%. Further, the inhibition in assay [7] worked out at 2.78%; in assay [8], 0.77%; in [9], 1.64%; in [10], 1.27%; in [11], 1.21%; in assay [12], 2.68%. Also, the inhibition in [13] was 4.75%; in assay [14], -0.67%; in assay [15], 2.05%; in assay [16] it was 0.06%; in assay [17] it was -0.8%; in assay [18] it was 3.52%. Further, the figures for the inhibition in assay [19] and in assay [20] were 5.57% and -0.61%, respectively.

Take `C[C@@H](Oc1cc(-n2cnc3ccc(OCC4CCN(C)CC4)cc32)sc1C(N)=O)c1ccccc1Cl`: the inhibition in [1] was 13.7%; in [2], 30.2%; in assay [3] it was 71.9%; in assay [4], 28.5%; in [5] it was 60%; in assay [6], 38.5%. The inhibition stood at 72.8% in assay [7]; 1.56% in assay [8]; 5.96% in [9]; 6.36% in assay [10]; 12.8% in assay [11]; 9.02% in assay [12]. The inhibition is 38.1% in assay [13]; 0.69% in [14]; 3.44% in assay [15]; 7.19% in [16]; 10.4% in assay [17]; 2.55% in assay [18]. The inhibition in assay [19] came to 6.43%; in assay [20], 7.7%.

Consider `NC(=O)Cc1ccccc1Oc1nccc(-c2c(-c3ccc(F)cc3)ncn2C2CCNCC2)n1`, for which the inhibition in [1] came out at 2.59%; in assay [2] it was 0.84%; in [3], 2.97%; in assay [4], 4.71%; in [5], 6.12%; in assay [6], 4.74%. Besides, the inhibition in [7] amounted to 5.25%; in [8], 0.63%; in [9] it was 1.65%; in assay [10] it was 2.81%; in assay [11] it was 2.07%; in [12], 2.62%. In addition, the inhibition was 2.58% in assay [13]; 0.99% in assay [14]; -0.11% in assay [15]; 0.75% in assay [16]; 5.68% in assay [17]; 4.2% in [18]. Besides, the inhibition in assay [19] amounted to 6.05%; in assay [20], 2.51%.

For the origin of these results see ChEMBL document CHEMBL1961873, “Compounds: GSK PKIS; Assays: Nanosyn kinase panel” (2012).
